Experimental findings from PubChem BioAssay (NCATS) are described below.

Test [1] has as its target N-terminal Xaa-Pro-Lys N-methyltransferase 1 (Homo sapiens) (UniProt Q9BV86). As to the kind of experiment: qHTS Assay for Inhibitors of N-terminal methyltransferase 1 (NTMT1): LOPAC validation of the NTMT1 SAHH-coupled ThioGlo3 Assay (AID 1347143).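 Note: SAH from peptide methylation measured as thiol fluorescence via SAHH coupling and ThioGlo3; nearly all actives have a fitted effect of over 70% in size.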 Note: potency is the fitted concentration of half-maximal effect. Summed up:
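Steps: dispense 125nM NTMT1; pin-transfer test compounds at several concentrations, with 1uM RCC1-6 peptide as control; incubate 1 min; start with reagent holding 100uM SAM, 10uM SAHH, 15uM ThioGlo3; read at 0 and 30 min.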

Test [2] concerns Zika virus NS2B-NS3 protease (unlinked). As to the kind of experiment: Optimization of GU AMC qHTS for Zika virus inhibitors: Unlinked NS2B-NS3 protease assay (AID 1347151). Note: nearly all actives have a fitted effect of over 80% in size. Note: potency is the fitted concentration of half-maximal effect. A digest of the protocol: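 Fluorescence read-out (340 nm ex / 450 nm em) of AMC peptide cleavage, taken immediately and after 15 min at room temperature (~20% conversion). Enzyme was the unlinked NS2B–NS3 complex at 25 nM in Tris pH 8.0 buffer.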

Test [3] relates to Zika virus NS2B-NS3 protease. As to the kind of experiment: Primary screen GU AMC qHTS for Zika virus inhibitors (AID 1347154). Note: nearly all actives have a fitted effect of over 70% in size. Note: potency is the fitted concentration of half-maximal effect. A digest of the protocol:
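Unlinked Zika NS2B hydrophilic domain–NS3 protease complex at 25 nM in 10 mM Tris-HCl pH 8.0, 0.01% Tween 20, with an AMC peptide substrate. Fluorescence change (340/450 nm) over 15 min at room temperature, normalized to controls, fitted to 4-parameter Hill.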

A short description of test [4]: Confirmatory screen GU Rhodamine qHTS for Zika virus inhibitors qHTS (AID 1347157). Note: potency is the fitted concentration of half-maximal effect; nearly all actives have a fitted effect of over 70% in size. Particulars: purified enzyme assay, Rhodamine110 substrate fluorescence, 15 min. Summed up:
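Noncovalent NS2B hydrophilic domain/NS3 protease complex (25 nM final) in 10 mM Tris-HCl pH 8.0, 0.01% Tween 20, preincubated 15 min with compounds (up to 114 microM), then 1.5 microM Rhodamine110 substrate. Fluorescence change over 15 min fitted to 4-parameter Hill.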

Test [5] in a line: Confirmatory screen NINDS Rhodamine qHTS for Zika virus inhibitors (AID 1347161). Note: nearly all actives have a fitted effect of over 60% in size. Note: potency is the fitted concentration of half-maximal effect. Summed up:
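In 10 mM Tris-HCl pH 8.0 containing 0.01% Tween 20, linked NS2B-NS3 protease (25 nM final) is exposed to test compounds for 15 min. Cleavage of 1.5 microM Rhodamine110 substrate is tracked by fluorescence over 15 min.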

Test [6] concerns Zika virus NS2B-NS3 protease (linked). As to the kind of experiment: 384 well plate NINDS AMC confirmatory qHTS for Zika virus inhibitors (AID 1347163). Note: potency is the fitted concentration of half-maximal effect; nearly all actives have a fitted effect of over 50% in size. A digest of the protocol: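 Enzyme (5, 30 or 60 nM final) first met test compounds for ~15 min. The AMC-tagged peptide Ac-VKTGKR-AMC followed at 30 microM. Fluorescence was then recorded at 25 min and scaled against no-enzyme and no-inhibitor wells.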

Test [7] has as its target Furin (Homo sapiens) (UniProt P09958). As to the kind of experiment: Furin counterscreen qHTS for Zika virus inhibitors (AID 1347149).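 Note: purified recombinant full-length human furin enzyme at 5 nM; fluorescence gain from furin cutting a BOC-RVRR-AMC peptide substrate over 15 min; top concentration of the series differs between compounds; nearly all actives have a fitted effect of over 70% in size.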 Summed up:
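Counterscreen measures cleavage of 2 microM BOC-RVRR-AMC, below its ~15 microM Km, by 5 nM full-length human furin at pH 7.0 after a 15-min compound preincubation. Inhibition derives from the 15-min fluorescence increase at 37C.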

In test [8] the test system is Zika virus NS2B-NS3 protease (linked construct). As to the kind of experiment: Confirmatory screen NINDS AMC qHTS for Zika virus inhibitors (AID 1347152). Summed up:
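Linked NS2B-NS3 1 nM, Tris pH 8.0/0.01% Tween 20; cpd 15 min RT dark; + Nle-KRR-AMC 10 µM (Km 18.3 µM); read 0 and 15 min, 340/450 nm; %inh vs controls, 4-param Hill.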

The subject of test [9] is Zika virus NS2B-NS3 protease (unlinked complex). As to the kind of experiment: Confirmatory screen GU AMC qHTS for Zika virus inhibitors (AID 1347153). Note: nearly all actives have a fitted effect of over 70% in size. A digest of the protocol:
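Noncovalent NS2B hydrophilic domain/NS3 protease complex (25 nM) in 10 mM Tris-HCl pH 8.0, 0.01% Tween 20 was preincubated 15 min at room temperature with compounds. Then 10 µM AMC substrate (Km 18.3 µM) was added; fluorescence was read over 15 min and fitted to a 4-parameter Hill equation.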

Test [10] has the same test system. As to the kind of experiment: Primary screen GU Rhodamine qHTS for Zika virus inhibitors: Unlinked NS2B-NS3 protease assay (AID 1347159). Note: nearly all actives have a fitted effect of over 60% in size. Summed up: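 Buffer 10 mM Tris-HCl pH 8.0, 0.01% Tween 20. Unlinked protease 25 nM; compound preincubation 15 min, RT, protected from light. Substrate Rhod110, 1.5 microM; ~15% conversion in 15 min.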
The subject of test [11] is Zika virus NS2B-NS3 protease (linked construct). As to the kind of experiment: Primary screen NINDS Rhodamine qHTS for Zika virus inhibitors (AID 1347160). Note: nearly all actives have a fitted effect of over 55% in size. The settings on record: outcome: dose series up to 57.1 µM unless noted. A digest of the protocol:
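Aprotinin served as in-plate control. Conditions: 25 nM linked NS2B-NS3, pH 8.0 Tris buffer, titrated compounds, 15 min preincubation and 15 min reaction with 1.5 microM Rhod110 substrate at room temperature.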

Structures are written as SMILES. Values joined by “and” are separate entries in the source; they are usually repeats but may differ in a detail not shown here. Equal values may be shown once. Records with an inconclusive call do not appear. Active and inactive are the calls of the source. Calls come from the whole dose curve; as a rule, active = well fitted curve in the direction sought with a large enough effect; inconclusive = small, poorly fitted or top-dose-only effect, or another doubt; inactive = no such curve, though single readings can be large; an effect the other way counts as inactive or inconclusive.

N-terminal Xaa-Pro-Lys N-methyltransferase 1 (Homo sapiens), sequence (Q9BV86 whole entry, looked up): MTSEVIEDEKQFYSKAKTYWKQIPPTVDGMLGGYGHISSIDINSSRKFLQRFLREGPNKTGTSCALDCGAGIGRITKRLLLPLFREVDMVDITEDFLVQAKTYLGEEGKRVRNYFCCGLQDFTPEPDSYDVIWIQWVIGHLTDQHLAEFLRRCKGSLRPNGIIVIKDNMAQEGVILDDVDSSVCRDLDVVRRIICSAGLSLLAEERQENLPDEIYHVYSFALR
Furin (Homo sapiens), sequence (P09958 whole entry, looked up): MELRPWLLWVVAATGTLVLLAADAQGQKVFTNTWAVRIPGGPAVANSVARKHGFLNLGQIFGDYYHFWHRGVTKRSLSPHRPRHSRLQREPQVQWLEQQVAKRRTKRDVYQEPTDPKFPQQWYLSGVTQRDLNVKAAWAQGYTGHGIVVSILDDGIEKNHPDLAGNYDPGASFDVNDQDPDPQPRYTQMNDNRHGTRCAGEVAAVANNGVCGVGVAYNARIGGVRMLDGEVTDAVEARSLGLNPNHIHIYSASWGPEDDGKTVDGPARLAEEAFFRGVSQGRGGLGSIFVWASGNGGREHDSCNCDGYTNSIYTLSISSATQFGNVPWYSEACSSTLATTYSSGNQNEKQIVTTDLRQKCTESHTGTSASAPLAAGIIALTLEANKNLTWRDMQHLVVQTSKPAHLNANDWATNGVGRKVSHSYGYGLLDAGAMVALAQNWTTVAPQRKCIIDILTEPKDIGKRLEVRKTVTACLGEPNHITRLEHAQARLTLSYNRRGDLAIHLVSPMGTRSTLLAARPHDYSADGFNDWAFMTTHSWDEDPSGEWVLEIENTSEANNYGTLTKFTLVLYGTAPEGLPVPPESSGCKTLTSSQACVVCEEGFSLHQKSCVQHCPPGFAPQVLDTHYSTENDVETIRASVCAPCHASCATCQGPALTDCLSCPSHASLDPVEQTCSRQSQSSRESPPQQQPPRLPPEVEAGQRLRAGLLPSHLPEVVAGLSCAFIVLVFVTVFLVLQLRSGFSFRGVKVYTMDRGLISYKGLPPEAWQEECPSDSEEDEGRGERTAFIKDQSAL

Consider `Cc1ccc(C(=O)Nc2ccc(S(=O)(=O)O)c3cc(S(=O)(=O)O)cc(S(=O)(=O)O)c23)cc1NC(=O)c1cccc(NC(=O)Nc2cccc(C(=O)Nc3cc(C(=O)Nc4ccc(S(=O)(=O)O)c5cc(S(=O)(=O)O)cc(S(=O)(=O)O)c45)ccc3C)c2)c1`, for which the Potency entry in test [1] is “inactive”. In addition, the Potency in test [2] is 16.8 µM (active); in [3], 5.01 µM (active); in [4] it was 2.82 µM (active) and 2 µM (active) and 2.24 µM (active); in test [5], 2.24 µM (active) and 2.51 µM (active); in [6], 7.94 µM (active).
With `C[C@](N)(Cc1ccc(O)c(O)c1)C(=O)O`, the Potency result in test [2] is “inactive”.
`C[C@H]1c2cccc(O)c2C(O)=C2C(=O)[C@]3(O)C(O)=C(C(N)=O)C(=O)[C@@H](N(C)C)[C@@H]3[C@@H](O)[C@@H]21`: the Potency result in [7], in [2], in test [8] and in [9] was “inactive” each time. The values for the Potency in test [5] and in test [6] were 62.1 µM (active) and 63.1 µM (active), respectively.
On to `NCCS(=O)(=O)O`, for which the Potency result in [1], in test [2] and in test [3] was “inactive” throughout.
As to `Nc1c2c(nc3ccccc13)CCCC2`, the Potency entry in [3] is “inactive”.
Regarding `COc1ccccc1OCC(O)CN1CCN(CC(=O)Nc2c(C)cccc2C)CC1` (centres undefined), the Potency entry in test [2] and in test [3] was “inactive” each time.
`Cc1cn([C@H]2C=C[C@@H](CO)O2)c(=O)[nH]c1=O`: the Potency result in [1] and in test [3] was “inactive” in each case.
Take `Cc1cc(C(C)(C)C)c(O)c(C)c1CC1=NCCN1`: the Potency entry in [1], in [2], in test [3] and in test [10] was “inactive” in each case. Besides, the call in [11] was inactive.
For the compound `Cc1cn([C@H]2C[C@H](N=[N+]=[N-])[C@@H](CO)O2)c(=O)[nH]c1=O`, the Potency result in test [3] is “inactive”.
`CN(C)CCC=C1c2ccccc2C=Cc2ccccc21`: the Potency result in [1], in test [2] and in test [3] was “inactive” throughout.
Take `COc1ccccc1OCCNCC(O)COc1cccc2[nH]c3ccccc3c12` (centres undefined): the Potency result in test [2] and in test [3] was “inactive” throughout.
On to `CC1(C)O[C@H]2CC(=O)OC[C@]23[C@H]2CC[C@@]4(C)[C@H](c5ccoc5)OC(=O)[C@H]5O[C@]54[C@]2(C)C(=O)C[C@@H]13`, for which the Potency result in test [3] and in test [10] was “inactive” in each case. The outcome in [11] is “inactive [at 33.1 µM]”.
Turning to `CCCNCC(O)COc1ccccc1C(=O)CCc1ccccc1` (centres undefined), the Potency result in test [2] and in test [3] was “inactive” in each case.
Turning to `COc1ccccc1N1CCN(CC(O)COc2cccc3ccccc23)CC1` (centres undefined), the Potency entry in test [3] is “inactive”.
Turning to `O=C1N(c2ccccc2)c2ccccc2C1(Cc1ccncc1)Cc1ccncc1`, the Potency entry in test [1], in test [2] and in test [3] was “inactive” each time.
`CC1(CN2CCC(n3c(=O)[nH]c4ccccc43)CC2)OCc2ccccc2-n2cccc21` (centres undefined): in test [3], the Potency result is “inactive”.
The same measure, in the same setting: as for `C[C@@H]1CC(=O)NN=C1c1ccc(NN=C(C#N)C#N)cc1`, the entry is “inactive”.
In the case of `O=C(c1ccc(F)cc1)C1CCN(CCn2c(=O)[nH]c3ccccc3c2=O)CC1`, the Potency entry in test [7], in [8], in test [9], in test [3], in test [10] and in test [5] was “inactive” in each case. Further, in [11], the compound was called inactive.
For `CN1CCC(=C2c3ccccc3CC(=O)c3sccc32)CC1`, the Potency result in [2] and in [3] was “inactive” in each case.
On to `CN1CCN2c3ccccc3Cc3ccccc3C2C1` (centres undefined), for which the Potency entry in test [2] and in test [3] was “inactive” in each case.
Consider `N[C@@H](Cc1c[nH]c2ccc(O)cc12)C(=O)O`, for which the Potency in [1] was 50.1 µM (active). Also, in [3], the Potency result was “inactive”.
As for `NS(=O)(=O)c1cc2c(cc1Cl)NCNS2(=O)=O`, the Potency result in test [1], in test [2] and in [3] was “inactive” each time.
Regarding `Clc1ccc2c(c1)C(N1CCNCC1)=Nc1ccccc1O2`, the Potency entry in test [1], in test [2], in test [3] and in test [10] was “inactive” throughout. Besides, in test [11], the result was inactive.
As to `COc1ccc(CCN(C)CCCC(C#N)(c2ccc(OC)c(OC)c2)C(C)C)cc1OC` (centres undefined), the Potency result in test [1], in test [2] and in [3] was “inactive” each time.
On to `CN1C(C(=O)Nc2ccccn2)=C(O)c2ccccc2S1(=O)=O`, for which the Potency entry in [2] and in [3] was “inactive” throughout.
